The results in this text go back to PubChem BioAssay (NCI).

The structures appear in SMILES notation. Compounds without any hit were thinned out: in the full panel of roughly 79,000, 15% have a hit. A number with no mark means an inactive call. The source made the active and inactive calls. Rule as the data show it: active = growth inhibition above about 70%; inactive = the rest.

A short description of experiment [1]: NCI Yeast Anticancer Drug Screen. Data for the mec2-1 strain (AID 157). The note with it: S. cerevisiae mec2-1 strain, stronger effect = higher value. The essentials: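 Vehicle-treated cultures served as reference for growth inhibition of compound-exposed mec2-1 yeast.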
Experiment [2] can be described thus: NCI Yeast Anticancer Drug Screen. Data for the sgs1 mgt1 strain (AID 161).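 Also: 0% = growth of cultures given vehicle only.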 The note with it: S. cerevisiae sgs1 mgt1 strain, stronger effect = higher value. The method, boiled down:
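Test agents were incubated with a DNA-repair-mutant yeast strain. Growth was then read and compared against vehicle-treated controls.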

Experiment [3] is described as follows: NCI Yeast Anticancer Drug Screen. Data for the cln2 rad14 strain (AID 165).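 Also: 0% = growth equal to vehicle treated cultures.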 The note with it: S. cerevisiae cln2 rad14 strain, stronger effect = higher value. The essentials: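 Each compound was tested on cln2 rad14 yeast. Inhibition of growth was calculated against vehicle-exposed controls.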
Experiment [4] can be described thus: NCI Yeast Anticancer Drug Screen. Data for the bub3 strain (AID 167). The note with it: S. cerevisiae bub3 mutant strain, stronger effect = higher value. The essentials:
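Part of a panel of yeast mutants defective in DNA damage repair or cell cycle regulation. Each strain is grown with compound, and inhibition is calculated relative to solvent-treated cultures.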

The nature of experiment [5]: NCI Yeast Anticancer Drug Screen. Data for the mlh1 rad18 strain (AID 175). The note with it: S. cerevisiae mlh1 rad18 strain growth inhibition, stronger effect = higher value. The essentials: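 Vehicle-treated cultures served as the reference for growth inhibition in a yeast strain carrying DNA damage repair alterations exposed to each compound.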
Experiment [6] in a line: NCI Yeast Anticancer Drug Screen. Data for the rad50 strain (AID 155).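 Also: 0% = growth of vehicle-only cultures of the same strain.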 The note with it: S. cerevisiae rad50 strain growth inhibition, stronger effect = higher value. The essentials:
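Cells are treated with compound, grown, and their growth is then scored against vehicle-only cultures of the same repair-deficient yeast strain.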

The mark [7] stands for this setting: at 5.0 µM (retest, dose inferred, filed as 0.5).
[8] abbreviates: at 50.0 µM (retest, dose inferred, filed as 5.0).

As for `Cc1ccc(S(=O)(=O)C(=S)Sc2ccccc2)cc1`, the growth inhibition in experiment [1] (setting [7]) is 8%; in experiment [1] (setting [8]) it was 89% (active); in experiment [1] (at 50.0 µM) it was 39.5%; in experiment [2] (setting [7]), 10%; in experiment [2] (setting [8]), 88% (active); in experiment [2] (at 50.0 µM), 80.6% (active). Moreover, the growth inhibition in experiment [3] (setting [7]) is 6%; in experiment [3] (setting [8]), 63%; in experiment [3] (at 50.0 µM) it was 33.7%; in experiment [4] (setting [7]), 17%; in experiment [4] (setting [8]) it was 90% (active); in experiment [4] (at 50.0 µM), 36.5%. Also, the growth inhibition was 11% in experiment [5] (setting [7]), 92% (active) in experiment [5] (setting [8]) and 79.8% (active) in experiment [5] (at 50.0 µM).

On to `CCCCCN(CCCCC)CC(C)(C)C(O)c1ccc(OC)c2ccccc12` (stereo not given), for which the growth inhibition in experiment [6] (setting [7]) was -2%; in experiment [6] (setting [8]), 42%; in experiment [6] (at 50.0 µM) it was 51.9%; in experiment [1] (setting [7]), -4%; in experiment [1] (setting [8]), 18%; in experiment [1] (at 50.0 µM), 47.6%. Also, the growth inhibition in experiment [3] (setting [7]) is -4%; in experiment [3] (setting [8]), 27%; in experiment [3] (at 50.0 µM), 86.9% (active); in experiment [4] (setting [7]), 0%; in experiment [4] (setting [8]), 64%; in experiment [4] (at 50.0 µM), 33.2%. Besides, the growth inhibition in experiment [5] (setting [7]) was -2%; in experiment [5] (setting [8]) it was 57%; in experiment [5] (at 50.0 µM), 77.3% (active).

As for `CCOC(=O)C(C(=O)OCC)C(=O)c1ccc2c(c1)OCO2`, the growth inhibition in experiment [6] (setting [7]) is 3%; in experiment [6] (setting [8]), 83% (active); in experiment [6] (at 50.0 µM), 52.4%; in experiment [1] (setting [7]), 2%; in experiment [1] (setting [8]) it was 75% (active); in experiment [1] (at 50.0 µM), 35.5%. The growth inhibition in experiment [3] (setting [7]) is 10%; in experiment [3] (setting [8]), 21%; in experiment [3] (at 50.0 µM) it was 1.25%; in experiment [4] (setting [7]), 7%; in experiment [4] (setting [8]), 81% (active); in experiment [4] (at 50.0 µM), 89.2% (active). Also, the figures for the growth inhibition in experiment [5] (setting [7]), in experiment [5] (setting [8]) and in experiment [5] (at 50.0 µM) were 4%, 94% (active) and 60.4%, respectively.

As to `CSc1ccc(NC(=S)SC(C)C)cc1Cl`, the growth inhibition was 15% in experiment [6] (setting [7]); 98% (active) in experiment [6] (setting [8]); 99% (active) in experiment [6] (at 50.0 µM); 1% in experiment [1] (setting [7]); 99% (active) in experiment [1] (setting [8]); 99.3% (active) in experiment [1] (at 50.0 µM). Besides, the growth inhibition in experiment [3] (setting [7]) was -32%; in experiment [3] (setting [8]) it was 97% (active); in experiment [3] (at 50.0 µM) it was 99% (active); in experiment [4] (setting [7]), -6%; in experiment [4] (setting [8]) it was 99% (active); in experiment [4] (at 50.0 µM), 99.4% (active). Further, the values for the growth inhibition in experiment [5] (setting [7]), in experiment [5] (setting [8]) and in experiment [5] (at 50.0 µM) were 19%, 99% (active) and 99% (active), respectively.

For the compound `Nc1cc(S(=O)(=O)O)cc2cc(S(=O)(=O)O)c(N=Nc3ccccc3)c(O)c12`, the growth inhibition was 0% in experiment [6] (setting [7]); -1% in experiment [6] (setting [8]); 99.3% (active) in experiment [6] (at 50.0 µM); -2% in experiment [1] (setting [7]); 5% in experiment [1] (setting [8]); 99.2% (active) in experiment [1] (at 50.0 µM). Besides, the growth inhibition in experiment [3] (setting [7]) is 12%; in experiment [3] (setting [8]) it was 3%; in experiment [3] (at 50.0 µM), 96.5% (active); in experiment [4] (setting [7]) it was -36%; in experiment [4] (setting [8]), 10%; in experiment [4] (at 50.0 µM), 99% (active). For the same compound, the growth inhibition was 0% in experiment [5] (setting [7]), 1% in experiment [5] (setting [8]) and 98.7% (active) in experiment [5] (at 50.0 µM).

`Oc1ccc2c(c1)OCC1c3ccccc3OC21` (stereo not given): the growth inhibition is 24% in experiment [6] (setting [7]); 71% (active) in experiment [6] (setting [8]); 76.7% (active) in experiment [6] (at 50.0 µM); 38% in experiment [1] (setting [7]); 78% (active) in experiment [1] (setting [8]); 64.3% in experiment [1] (at 50.0 µM). For the same compound, the growth inhibition in experiment [3] (setting [7]) is 23%; in experiment [3] (setting [8]), 56%; in experiment [3] (at 50.0 µM), 50.1%; in experiment [4] (setting [7]), 37%; in experiment [4] (setting [8]) it was 89% (active); in experiment [4] (at 50.0 µM), 75% (active). For the same compound, the growth inhibition in experiment [5] (setting [7]) was 50%; in experiment [5] (setting [8]) it was 88% (active); in experiment [5] (at 50.0 µM) it was 76.7% (active).

As to `CCC1(O)c2ccccc2C(O)(CC)c2ccccc21` (stereo not given), the growth inhibition in experiment [6] (setting [7]) was 11%; in experiment [6] (setting [8]), 28%; in experiment [6] (at 50.0 µM), 74% (active); in experiment [1] (setting [7]) it was 3%; in experiment [1] (setting [8]), 40%; in experiment [1] (at 50.0 µM), 89.6% (active). In addition, the growth inhibition in experiment [2] (setting [7]) was 5%; in experiment [2] (setting [8]), 53%; in experiment [2] (at 50.0 µM), 23.4%; in experiment [4] (setting [7]), 7%; in experiment [4] (setting [8]) it was 54%; in experiment [4] (at 50.0 µM), 97% (active). For the same compound, the results for the growth inhibition in experiment [5] (setting [7]), in experiment [5] (setting [8]) and in experiment [5] (at 50.0 µM) were 14%, 68% and 97.7% (active), respectively.
